Results filed as inconclusive are left out. Activity calls are given as the source filed them. How the source made its calls, unless noted: active means hit-call score of the fitted dose curve at least 0.9, where 1 is the maximum; inactive means score below 0.9.

Assay [1] addresses human Vitamin D Receptor (VDR), VDR (gene 7421) (UniProt P11473). Description: ATG_VDR_TRANS: Attagene TRANS-FACTORIAL HepG2 Assay for human Vitamin D Receptor (VDR) (AID 2283022; active means hit-call score of the fitted dose curve at least 0.9, where 1 is the maximum). The procedure, abridged: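 HepG2 cells were transiently transfected with GAL4-UAS reporter units and a chimeric VDR-Gal4 construct, then dosed for 24 hours. Reporter mRNA was quantified by RT-PCR, fluorescent labeling, HpaI digestion and capillary electrophoresis; gain of signal analysed vs DMSO.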

Read-out in assay [2]: Interleukin-8 (IL8), CXCL8 (gene 3576)
The assay can be described thus: BSK_3C_IL8: BioMAP Diversity Plus: 3C Assay for Interleukin-8 (IL8) Biomarker Activity (AID 2283020). Particulars: primary human endothelial cells (HUVEC); actives raise or lower the signal. The method, boiled down:
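Endothelial primary cells of human umbilical vein origin are dosed with chemical; after 24 h the IL-8 biomarker is measured by ELISA, and concentration–response is fitted in both directions versus DMSO.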

Read-out in assay [3]: Monokine induced gamma interferon (MIG), CXCL9 (gene 4283)
The assay can be described thus: BSK_3C_MIG: BioMAP Diversity Plus: 3C Assay for Monokine induced gamma interferon (MIG) Biomarker Activity (AID 2283021). The following applies: primary human endothelial cells (HUVEC); actives raise or lower the signal. The procedure, abridged:
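Endothelial primary cells (human umbilical vein) are dosed with test chemical in the 3C system. MIG levels are measured by ELISA at 24 h and fitted in both directions relative to DMSO.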

Assay [4] is described as follows: BSK_3C_SRB: Viability Assessment in the BioMAP Diversity Plus: 3C Assay (AID 2283023).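 Further: fitted both ways against DMSO so a hit may be signal rise or drop.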 Particulars: primary human endothelial cells (HUVEC). The procedure, abridged:
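Human umbilical vein endothelial cells in the 3C system, treated 24 h. Total protein measured by 0.1% sulforhodamine B staining after 10% TCA fixation, read at 560 nm; bidirectional fit versus DMSO.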

Read-out in assay [5]: Matrix Metallopeptidase 1 (MMP1), MMP1 (gene 4312)
The assay can be described thus: BSK_BE3C_MMP1: BioMAP Diversity Plus: BE3C Assay for Matrix Metallopeptidase 1 (MMP1) Biomarker Activity (AID 2283024). Particulars: primary human bronchial epithelial cells; actives raise or lower the signal. The method, boiled down: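 MMP1 signal, measured by ELISA after a 24 h chemical exposure of human primary bronchial epithelial cells, is analysed with bidirectional fitting using DMSO as negative control.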

Assay [6] in a line: BSK_3C_Vis: BioMAP Diversity Plus: 3C Assay for Morphology Visualization (AID 2283025).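 Further: fitted both ways so gain or loss versus DMSO counts.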 Particulars: primary human endothelial cells (HUVEC). The method, boiled down:
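Morphology read by light microscopy serves as a background control for the multiplexed 3C assay in human umbilical vein endothelial cells, taken 24 h after dosing, with DMSO as the negative control and bidirectional curve fitting.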

Read-out in assay [7]: Pselectin, SELP (gene 6403)
Description: BSK_4H_Pselectin: BioMAP Diversity Plus: 4H Assay for Pselectin Biomarker Activity (AID 2283026). Particulars: primary human endothelial cells (HUVEC); actives raise or lower the signal. The procedure, abridged: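 Endothelial primary cells (human umbilical vein) are dosed, incubated 24 h, and assayed for surface P-selectin by ELISA; responses in either direction are fitted relative to the DMSO negative control.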

Assay [8] in a line: BSK_4H_SRB: Viability Assessment in the BioMAP Diversity Plus: 4H Assay (AID 2283027).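 Further: cells exposed to compound for 24 h before staining.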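 On AC50: curves fitted both ways versus DMSO so AC50 may be loss or gain.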 The following applies: primary human endothelial cells (HUVEC). The method, boiled down:
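HUVEC, 24 h post-dose; 10% TCA fix, 0.1% SRB stain, A560 nm. Total protein = overt cytotoxicity, parallel to biomarker read. Bidirectional fit vs DMSO baseline.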

A short description of assay [9]: BSK_BE3C_SRB: Viability Assessment in the BioMAP Diversity Plus: BE3C Assay (AID 2283028). Particulars: primary human bronchial epithelial cells. The method, boiled down:
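Human bronchial epithelial primary cells in confluent culture, 24 h after chemical dosing; total protein by 0.1% SRB staining after 10% TCA fixation, read at 560 nm. Bidirectional fitting versus DMSO baseline.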

Read-out in assay [10]: Thrombomodulin, THBD (gene 7056)
Description: BSK_3C_Thrombomodulin: BioMAP Diversity Plus: 3C Assay for Thrombomodulin Biomarker Activity (AID 2283029). Particulars: primary human endothelial cells (HUVEC); actives raise or lower the signal. The procedure, abridged:
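Endothelial cells from umbilical vein are dosed with test chemical and incubated 24 h. Thrombomodulin is then quantified by ELISA, with DMSO serving as negative control and activity baseline.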

Read-out in assay [11]: Urokinase-type plasminogen activator receptor (uPAR), PLAUR (gene 5329)
The assay can be described thus: BSK_4H_uPAR: BioMAP Diversity Plus: 4H Assay for Urokinase-type plasminogen activator receptor (uPAR) Biomarker Activity (AID 2283030). The following applies: primary human endothelial cells (HUVEC); actives raise or lower the signal. The method, boiled down: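 Human umbilical vein endothelial cells in the 4H system, 24 h after chemical dosing. Cell-surface uPAR measured by ELISA, fitted in both directions versus DMSO; cytotoxicity checked by SRB total protein in parallel cultures.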

Read-out in assay [12]: Vascular endothelial growth factor receptor 2 (Homo sapiens) (UniProt P35968)
The assay can be described thus: BSK_4H_VEGFRII: BioMAP Diversity Plus: 4H Assay for Vascular endothelial growth factor receptor 2 (VEGFR2) Biomarker Activity (AID 2283031). The following applies: primary human endothelial cells (HUVEC); actives raise or lower the signal. The procedure, abridged:
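Primary human umbilical vein endothelial cells (4H system), 24 h exposure; cell-surface VEGFR2 measured by ELISA. Bidirectional fitting versus DMSO; cytotoxicity checked in parallel by SRB total-protein staining.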

Read-out in assay [13]: Human Leukocyte Antigen - DR isotype (HLADR), HLA-DRA (gene 3122)
The assay can be described thus: BSK_BE3C_HLADR: BioMAP Diversity Plus: BE3C Assay for Human Leukocyte Antigen - DR isotype (HLADR) Biomarker Activity (AID 2283032). Particulars: primary human bronchial epithelial cells; actives raise or lower the signal. The procedure, abridged: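 Chemicals are dosed onto BE3C bronchial epithelial cultures of human origin and left 24 h. HLA-DR is then measured by ELISA, and the endpoint is fitted in both directions using DMSO as the activity baseline.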

Read-out in assay [14]: Vascular cell adhesion molecule 1 (VCAM1), VCAM1 (gene 7412)
The assay can be described thus: BSK_4H_VCAM1: BioMAP Diversity Plus: 4H Assay for Vascular cell adhesion molecule 1 (VCAM1) Biomarker Activity (AID 2283033).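 On outcome: cell-surface VCAM-1 protein measured by ELISA.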 Particulars: primary human endothelial cells (HUVEC); actives raise or lower the signal. The procedure, abridged:
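Chemicals are added to primary human umbilical vein endothelial cells. After 24 h, VCAM-1 levels are measured by ELISA. Values come from bidirectional fitting referenced to DMSO.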

Read-out in assay [15]: Interferon-gamma inducible Protein 10 (IP10), CXCL10 (gene 3627)
Description: BSK_BE3C_IP10: BioMAP Diversity Plus: BE3C Assay for Interferon-gamma inducible Protein 10 (IP10) Biomarker Activity (AID 2283034). Particulars: primary human bronchial epithelial cells; actives raise or lower the signal. The procedure, abridged:
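IP-10 quantified by ELISA serves as the endpoint. Cells: primary human bronchial epithelium, read 24 h after compound addition. Activity is derived by bidirectional fitting with DMSO as negative control.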

Read-out in assay [16]: Monokine induced gamma interferon (MIG), CXCL9 (gene 4283)
The assay can be described thus: BSK_BE3C_MIG: BioMAP Diversity Plus: BE3C Assay for Monokine induced gamma interferon (MIG) Biomarker Activity (AID 2283035).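 Further: MIG protein measured by ELISA in BE3C cultures after 24 h of dosing.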 The following applies: primary human bronchial epithelial cells; actives raise or lower the signal. The method, boiled down:
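Dose cells (human primary bronchial epithelial), incubate 24 h, quantify MIG by ELISA, then fit concentration–response in both directions relative to DMSO control.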

Read-out in assay [17]: Transforming growth factor beta 1 (TGFb1), TGFB1 (gene 7040)
Description: BSK_BE3C_TGFb1: BioMAP Diversity Plus: BE3C Assay for Transforming growth factor beta 1 (TGFb1) Biomarker Activity (AID 2283036;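 further: TGF-b1 protein level measured by ELISA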). The following applies: primary human bronchial epithelial cells; actives raise or lower the signal. The method, boiled down: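 Bronchial epithelial primary cells are treated with test chemical, then TGF-b1 is quantified by ELISA after 24 hours. Values derive from bidirectional fitting against DMSO, with cytotoxicity checked by SRB staining in parallel cultures.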

Read-out in assay [18]: Plasminogen activator inhibitor-1 (PAI1), SERPINE1 (gene 5054)
Description: BSK_BE3C_PAI1: BioMAP Diversity Plus: BE3C Assay for Plasminogen activator inhibitor-1 (PAI1) Biomarker Activity (AID 2283037). Particulars: primary human bronchial epithelial cells; actives raise or lower the signal. The method, boiled down: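 Values derive from bidirectional fitting against DMSO baseline of PAI-1 levels, measured by ELISA in human bronchial epithelial cells 24 h after compound addition.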

Read-out in assay [19]: urokinase plasminogen activator (uPA), PLAU (gene 5328)
Description: BSK_BE3C_uPA: BioMAP Diversity Plus: BE3C Assay for urokinase plasminogen activator (uPA) Biomarker Activity (AID 2283038).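 Further: uPA protein level quantified by ELISA in cell cultures; uPA read one day after compound addition.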 Particulars: primary human bronchial epithelial cells; actives raise or lower the signal. The procedure, abridged:
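Primary human bronchial epithelial cells, uPA measured by ELISA 24 h after dosing. Bidirectional change relative to DMSO; cytotoxicity checked in parallel cultures by sulforhodamine B total-protein staining.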

Read-out in assay [20]: Urokinase-type plasminogen activator receptor (uPAR), PLAUR (gene 5329)
The assay can be described thus: BSK_BE3C_uPAR: BioMAP Diversity Plus: BE3C Assay for Urokinase-type plasminogen activator receptor (uPAR) Biomarker Activity (AID 2283039).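 Further: cells exposed to compound for one day before measurement.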 The following applies: primary human bronchial epithelial cells; actives raise or lower the signal. The method, boiled down: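 Steps: dose human primary bronchial epithelial cells, incubate 24 h, measure uPAR by ELISA, then fit gain- or loss-of-signal response bidirectionally relative to DMSO.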

Sequence of human Vitamin D Receptor (VDR), VDR (gene 7421) (P11473 whole entry, looked up, the tested form may be a part): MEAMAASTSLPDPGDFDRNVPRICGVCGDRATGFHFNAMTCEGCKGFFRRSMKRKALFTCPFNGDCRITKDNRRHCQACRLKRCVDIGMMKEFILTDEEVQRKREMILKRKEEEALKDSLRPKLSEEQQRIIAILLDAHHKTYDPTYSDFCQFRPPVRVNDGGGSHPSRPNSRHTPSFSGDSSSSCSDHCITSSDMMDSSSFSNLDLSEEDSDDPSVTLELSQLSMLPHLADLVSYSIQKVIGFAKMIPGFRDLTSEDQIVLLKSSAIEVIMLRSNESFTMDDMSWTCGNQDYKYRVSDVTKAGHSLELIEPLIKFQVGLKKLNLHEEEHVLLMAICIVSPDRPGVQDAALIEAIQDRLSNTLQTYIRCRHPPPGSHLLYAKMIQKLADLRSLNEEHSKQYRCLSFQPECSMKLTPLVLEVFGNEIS

For `O=C1c2ccccc2C(=O)c2c(O)c(O)cc(O)c21`, the compound was called inactive in assay [1].
For `CN(C)CCOC(c1ccccc1)c1ccccc1`, the outcome in assay [2], in [3], in assay [4], in [5], in assay [6] and in [8] was inactive. The result in assay [9], in assay [10], in [12], in assay [13], in assay [15] and in assay [16] was inactive. In addition, the outcome in assay [17], in [18], in assay [19] and in assay [20] was inactive. Further, the AC50 in assay [7] is 3.97 µM (active); in assay [11], 2.27 µM (active); in assay [14] it was 2.03 µM (active).
In the case of `Oc1cc2ccccc2cc1O`, the outcome in [2], in [3], in assay [4], in assay [5], in assay [6] and in assay [7] was inactive. For the same compound, the outcome in [8], in [9], in assay [10], in [11], in [12] and in assay [13] was inactive. Moreover, the outcome in assay [14], in assay [15], in assay [16], in assay [17], in assay [18] and in assay [19] was inactive. The outcome in assay [20] was inactive.
In the case of `O=S(=O)(c1ccc(OCc2ccccc2)cc1)c1ccccc1O`, in assay [1], the call was inactive.
As for `CCCCCCCCCCCCCCC`, the outcome in [2], in assay [3], in [4], in [5], in assay [6] and in assay [7] was inactive. Besides, the result in assay [8], in assay [9], in [10], in assay [11], in assay [12] and in [13] was inactive. In addition, the outcome in assay [14], in assay [15], in [16], in assay [17], in assay [18] and in assay [19] was inactive. Further, in assay [20], the result was inactive.
As for `O=C(CCCN1CCC(O)(c2ccc(Cl)cc2)CC1)c1ccc(F)cc1`, the AC50 in assay [2] is 9.25 µM (active); in assay [4], 17.4 µM (active); in [6], 9.8 µM (active); in [8], 9.78 µM (active); in [11] it was 10.9 µM (active); in [14] it was 20 µM (active). Besides, the outcome in [3], in assay [5], in [7], in [9], in assay [10] and in assay [12] was inactive. Moreover, the result in assay [13], in [15], in assay [16], in assay [17], in assay [18] and in assay [19] was inactive. Besides, the outcome in assay [20] was inactive.
Consider `C=CC(=C)CC/C=C(\C)CCC=C(C)C`, for which the outcome in [2], in assay [3], in assay [4], in [6], in [7] and in [8] was inactive. Further, the result in assay [9], in assay [10], in [11], in assay [12], in assay [13] and in assay [14] was inactive. The outcome in assay [15], in assay [16], in [17], in assay [18], in assay [19] and in assay [20] was inactive. The AC50 in assay [5] is 0.00695 µM (active).

Broadly, the AC50 is the midpoint of the concentration-response curve, whichever way the signal moves.

The record behind these values is PubChem BioAssay (EPA / NIEHS).
